Assay results reported in PubChem BioAssay (NCI).
Several values for one entry are separate records, joined by “and”; a condition that tells them apart may be missing. Equal values may be shown once. About 83,000 compounds went through this panel and 20% of them were active in at least one assay; those are over-represented in the sample as a whole.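 Activity criterion: percent growth below 10, measured after cells in 96-well plates were exposed to a single compound concentration for 48 hours.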 Activity calls are given as the source filed them.

System: HL-60(TB) leukemia
Test: NCI-60 one-dose screen, 48 h (100 = growth as untreated, 0 = no growth, -100 = all killed)
Settings: 10 µM unless noted

Compound	growth
O=C(CCl)Nc1ccc(C(=O)/C=C/c2cc3ccccc3nc2Cl)cc1	-17.4% (active) and 30.5% (inactive)
CC1=C(C(=O)OCc2ccccc2)C(c2ccc(-n3cncn3)cc2)n2c(nc3ccccc32)N1 (stereo not given)	8.84% (active)
COc1ccc2c(c1)c(-c1cc3nc(-c4cn(C)c5ncccc45)cc(N)n3n1)cn2C	-66.3% (active)
C#C[C@]1(O)CC[C@H]2[C@@H]3CC=C4c5sc(Nc6ccc(N(C)C)cc6)nc5CC[C@]4(C)[C@H]3CC[C@@]21C	-26.1% (active)
O=C(CSc1nc2ccccc2c(=O)[nH]1)NNC(=O)c1ccccc1Cl	105% (inactive)
CCCSc1nc(NC2CC2)c(C#N)c(-c2ccc(OC)cc2)n1	81% (inactive)
Cc1ccc(-c2cc(C(=O)N=Nc3c(O)[nH]c4ccc(Br)cc34)c3ccccc3n2)cc1	15.8% (inactive)
CN1C(=O)C2(C(C#N)=C(c3ccc(Cl)cc3)Nc3c2c(-c2ccccc2)nn3-c2ccccc2)c2ccccc21 (stereo not given)	50.3% (inactive)
Cc1ccc(C(C(=O)NC2CCCCC2)N(Cc2ccccc2Cl)C(=O)c2ccc(CN3CCOCC3)o2)o1 (stereo not given)	84.6% (inactive)
O=C(NN1C(=O)/C(=C/C=C/c2ccc([N+](=O)[O-])o2)SC1=S)c1ccc([N+](=O)[O-])cc1	-7.3% (active)
COc1cc(C2CC(c3ccccc3)=Nc3c(N)nc(N)nc3N2)ccc1Oc1nc(NCCO)nc(N2CCOCC2)n1 (stereo not given)	93.5% (inactive)
O=C(c1ccccc1)n1ccc(-c2cc3cc(Br)ccc3oc2=O)n1	-13.5% (active)
CN1CCN(C(=O)Oc2cc3c(c4ccccc24)[C@H](CCl)CN3C(=O)c2cc3cc(OCCCN4CCC4)ccc3[nH]2)[C@H]2CSSC[C@H]21	-22.8% (active)
COc1cc2c3c(n(CCCn4ccnc4)c(=O)c2cc1OC)-c1nc2c(cc1C3=O)OCO2	75.8% (inactive)
C/C(=N\N=C\c1ccc(Cl)c([N+](=O)[O-])c1)c1ccc2c(c1)Nc1ccccc1S2	51% (inactive)
C#CCOc1cc(N(CC)CC)ccc1C(C(=O)NC(C)(C)C)N(C(=O)C1CCc2cc(F)ccc2O1)c1ccc(F)cc1 (stereo not given)	3.9% (active)
COc1cc2c(cc1OC)/C(=C\c1sc(Nc3ccc(O)cc3)nc1O)C(C(=O)O)=N2	-17.5% (active)
COc1ccc(-c2cc(-c3ccccc3)c(C#N)c(=O)[nH]2)cc1S(N)(=O)=O	142% (inactive)
O=C(CSc1nc2sc3c(c2c(=O)n1-c1ccc(Cl)cc1)CCCC3)N/N=C/C=C/c1ccccc1	64.5% (inactive)
O=C(Nc1ccc(-c2ccc3c(c2)NC(=O)/C3=C\c2ccc[nH]2)cc1)Nc1cccc(Cl)c1	10.6% (inactive)

Compound	growth
COCOc1cc2c(=O)c(C)c(C(=O)N[C@@H](Cc3ccccc3)C(O)C(=O)NCc3ccccc3)oc2cc1OC (stereo not given in full)	99.2% (inactive)
C=C1CCC2C3(C)COC(c4cccc(F)c4)OC3CCC2(C)C1CC(O)C1=CCOC1=O (stereo not given)	66.7% (inactive)
Cc1ccc([C@H]2C(C(=O)c3ccc(Cl)cc3)C3(N[C@@H]2c2ccccc2)C(=O)Nc2ccc(Br)cc23)cc1 (stereo not given in full)	35.1% (inactive)
COc1ccc(NC(=O)Cn2c(/C=C/c3ccc(N(C)C)cc3)nc3ccccc3c2=O)cc1	82.2% (inactive)
C=C1CCC2C3(C)COC(c4ccccc4F)OC3CCC2(C)C1C/C=C1/C(=O)OCC1O (stereo not given)	-0.649% (active)
Cn1cc(-c2cc(N)n3nc(-c4cn(C)c5ccccc45)cc3n2)c2cc(Br)ccc21	-32.3% (active)
Cc1noc2c(Cc3ccccc3)nn(CC(=O)N/N=C/c3ccc(F)cc3)c(=O)c12	93.2% (inactive)
Cc1occc1C(=O)NN1C(=O)/C(=C/C=C/c2ccc([N+](=O)[O-])o2)SC1=S	0.964% (active)
COc1ccccc1C(=O)NNC(=O)CSc1nc2c(c(=O)[nH]1)CCCC2	100% (inactive)
COc1ccc2cc([C@H](C)C(=O)NCc3ccccc3)ccc2c1	5.91% (active)
O=C(Nc1ccc(S(=O)(=O)N2CCCCC2)cc1)C(Cl)Cl	120% (inactive)
O=S(=O)(Nc1ncccn1)c1ccc(-n2c(-c3ccc(Br)cc3)nc(-c3ccccc3)c2-c2ccccc2)cc1	41.2% (inactive)
C#C[C@]1(O)CC[C@H]2[C@@H]3CC=C4c5sc(-c6ccc([N+](=O)[O-])cc6)nc5CC[C@]4(C)[C@H]3CC[C@@]21C	23.7% (inactive)
COc1cc2oc(-c3cccc(C(=O)Nc4ccc(Cl)cc4)c3)cc(=O)c2c(OCCNC(=O)[C@@H](N)CCC(=O)O)c1OC	81.6% (inactive)
O=C1NC(=O)c2c1c1c3cc(Br)ccc3[nH]c1c1oc3ccc(F)cc3c21	44.6% (inactive)
COc1cc(C2CC(c3ccc(S(=O)(=O)NCCNc4nc(N(C)C)nc(N5CCOCC5)n4)cc3)=Nc3c(N)nc(N)nc3N2)cc(OC)c1OC (stereo not given)	93.6% (inactive)
CN1CCN(Cc2ccc(C(=O)Nc3cccc(Nc4ccc5c(O)cccc5n4)c3)cc2C(F)(F)F)CC1	-34.1% (active)
CC1(C)CC[C@]2(C(=O)O)CC[C@]3(C)C(=CCC4[C@@]5(C)C[C@@H](O)[C@@H]6OC(c7ccc(F)cc7)OC[C@@]6(C)C5CC[C@]43C)C2C1 (stereo not given in full)	3.11% (active)
Cn1cc(-c2cc(N)n3nc(-c4c[nH]c5ccc(Cl)cc45)cc3n2)c2cccnc21	-59.8% (active)
CCCSc1nc(NCCc2c[nH]c3ccccc23)c(C#N)c(-c2ccccc2)n1	70.4% (inactive)
